# Source: PubChem BioAssay (NCI)
# The panel holds about 83,000 compounds, 20% with a hit somewhere; the sample as a whole holds those more often.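 Compound tested at a single concentration for 48 hours in 96-well plates; a percent growth value below 10 was scored as active.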 A number with no mark means an inactive call. The source made the active and inactive calls.
# Columns and labels:
# Assay in all cases: NCI-60 one-dose screen, 48 h (100 = growth as untreated, 0 = no growth, -100 = all killed)
# Settings in all cases: 10 µM unless noted
# HCT-15 colon = tested on: HCT-15 colon
# HT29 colon = tested on: HT29 colon
# SNB-75 CNS = tested on: SNB-75 CNS
# SNB-19 CNS = tested on: SNB-19 CNS
# U251 CNS = tested on: U251 CNS
# PC-3 prostate = tested on: PC-3 prostate
# SK-MEL-5 melanoma = tested on: SK-MEL-5 melanoma
# UACC-62 melanoma = tested on: UACC-62 melanoma
# LOX IMVI melanoma = tested on: LOX IMVI melanoma
# SK-MEL-28 melanoma = tested on: SK-MEL-28 melanoma
Structure (SMILES),growth (HCT-15 colon),growth (HT29 colon),growth (SNB-75 CNS),growth (SNB-19 CNS),growth (U251 CNS),growth (PC-3 prostate),growth (SK-MEL-5 melanoma),growth (UACC-62 melanoma),growth (LOX IMVI melanoma),growth (SK-MEL-28 melanoma)
N#Cc1c(N)nc2c(nnn2-c2cccc(Br)c2)c1N,104%,102%,97.6%,95.9%,93%,91.6%,96.4%,95.6%,102%,
Cc1cc(C(c2ccccc2)c2ccccc2)ccc1NS(=O)(=O)c1ccccc1,96.3%,89.3%,95.4%,101%,94.6%,83.6%,94.8%,85.2%,87.7%,112%
O[C@H]1CO[C@H]2[C@@H]1OC[C@@H]2Oc1ccc(Nc2nc(Nc3ccc(F)c(Cl)c3)ncc2F)cc1Cl,90.8%,111%,74.7%,103%,108%,102%,-90.5% (active),89.4%,103%,
CCOc1ccc2nc(-c3cccc(OCC(=O)NC(C)C)c3)nc(Nc3ccc(-c4cn[nH]c4)cc3)c2c1,30.8%,-27.6% (active),-62% (active),19.4%,-33.8% (active),0.124% (active),-81.1% (active),-6.26% (active),-10.8% (active),-71.4% (active)
CCCCNC(=O)NS(=O)(=O)c1ccc(N2N=C(c3ccc(C)cc3C)CC2c2ccc(N(C)C)cc2)cc1 (stereo not given),35.3%,62%,75.4%,75.6%,37%,38%,47%,54.8%,52.2%,
CC(C)(O)c1cccc(F)c1,99.2%,108%,92.3%,97.6%,106%,99.9%,103%,88.7%,97.7%,
NC(=O)c1c(NC(=O)c2ccccn2)sc2c1CCC(=O)C2,13.4%,68%,-1.34% (active),42.7%,13.6%,10.7%,-19.5% (active),-3.06% (active),21.6%,
CC[C@]1(O)C[C@H]2CN(CCc3c([nH]c4ccccc34)[C@@](C(=O)OC)(c3cc4c(cc3OC)N(C=O)[C@H]3[C@@](O)(C(=O)OC)[C@H](OC(C)=O)[C@]5(CC)C=CCN6CC[C@]43[C@@H]65)C2)C1,10.9%,-3.03% (active),15.7%,10.1%,24.2%,18.3%,-73.5% (active),23.9%,28.8%,
O=C(/C=C/C12c3ccccc3C(c3ccccc31)C1C(=O)N(c3ccccc3)C(=O)C12)c1ccccc1 (stereo not given),-25.8% (active),15.1%,34.2%,31.2%,7.97% (active),21.2%,-67.1% (active),1.31% (active),-81.4% (active),2.04% (active)
CN(CCCCCCCCNc1ccnc2ccccc12)Cc1ccc(-c2ccc(-c3ccc(C#N)cc3)s2)cc1,-82.1% (active),-55.1% (active),42.5%,-14.6% (active),-73.7% (active),-63.7% (active),-100% (active),-37.4% (active),-96.2% (active),
COc1cc2c(cc1OC)-c1ccc3cc4c(cc3c1N(CCCN1CCCCC1)C2)OCO4,47.5%,25.4%,51.3%,42.6%,42.1%,29.3%,44.9%,59.2%,32.5%,
C[C@@H]1C(=O)N(C[C@H](Cc2ccccc2)NC(=O)OCc2ccccc2)[C@]1(Cc1ccccc1)C(=O)OC(C)(C)C,62.9%,56.3%,68.7%,71.7%,63.2%,27.5%,58.8%,51.9%,73.3%,
O=C(/C=C/C12c3ccccc3C(c3ccccc31)C1C(=O)NC(=O)C12)c1ccc(Cl)cc1 (stereo not given),-43.1% (active),7.13% (active),8.43% (active),17.3%,-10.9% (active),21.7%,-61.5% (active),-18.3% (active),-87.9% (active),-32.1% (active)
COc1ccccc1C(=O)NC(=S)Nc1ccc(-c2nc3ccccc3[nH]2)cc1,59.5%,14.8%,-62.7% (active),84%,29.3%,86%,25.8%,109%,20%,69.5%
CN=C1C=CC(=C(c2ccc(N(C)C)cc2)c2ccc(N(C)C)cc2)C=C1,7.06% (active),-37.2% (active),-26.7% (active),3.16% (active),-57.5% (active),2.74% (active),-98.5% (active),-50.2% (active),-59.3% (active),
O=C(NC1CCOCC1)c1ccc2c(c1)CN(c1ncc(Cc3cccc(-n4cccn4)c3)s1)CC2,79.3%,72.8%,91.5%,95.7%,72.6%,58.7%,31.5%,64.5%,63.8%,
CNC1(C#N)CCN(Cc2ccccc2)CC1,104%,102%,81.5%,99.8%,108%,97.6%,116%,92.5%,102%,136%
CCCCCCNCc1cc(C(C)(C)C)cc(CNCCCCCC)c1O,-59.6% (active),-86% (active),-62.1% (active),9.11% (active),-88.4% (active),6.77% (active),-98.2% (active),-85.3% (active),-88.8% (active),
Oc1[nH]c2ccccc2c1/C=c1/cc2c(c(-c3ccc(F)cc3)n1)=Nc1ccccc1-2,-18.1% (active),-41.7% (active),-2.31% (active),25.2%,-57.8% (active),-14.8% (active),-38.9% (active),-56% (active),-58.1% (active),
CCCc1cc(=O)oc2c3c(c4c(c12)OC(C)(C)C=C4)O[C@@H](C)[C@H](C)C3=O,98.1%,41%,87.7%,93.6%,65.7%,40.7%,32.1%,66%,81.2%,
CCNCCNc1cc(-c2cccc(C(F)(F)F)c2)c(C#N)c2nc3ccccc3n12,-91.4% (active),-82.5% (active),-89.3% (active),-20.3% (active),-88.7% (active),-59% (active),-96.1% (active),-68.6% (active),-85.7% (active),
CCN1CCN(c2ccc(Nc3cc(-c4cccnc4Nc4c(Cl)c(OC)cc(OC)c4Cl)ncn3)cc2)CC1,63.3%,31.9%,42.8%,81%,71.6%,55.3%,74%,85.9%,44.7%,
CS(=O)(=O)c1ccc(-c2[nH]c3ccc(F)cc3c2/C=N/NC(N)=S)cc1,20.4%,3.14% (active),22.4%,15.6%,15.5%,19.1%,17.3%,14.7%,30.1%,
CCOC(=O)C(=CNc1ccccc1[N+](=O)[O-])C(=O)OCC,108%,92.6%,97%,91.2%,92.6%,95.7%,86.4%,84.4%,99.9%,102%
CN1C[C@@H](c2ccc(Cl)cc2)[C@]2(NC(=S)N(c3ccc(F)c(Cl)c3)C2=O)[C@@]12C(=O)NC1C=CC(Cl)=C[C@H]12 (stereo not given in full),48.5%,33.4%,53.2%,47.2%,59.9%,8.42% (active),44.5%,55.7%,43.5%,
C[C@@H]1C(=O)N(C[C@@H](Cc2ccccc2)NC(=O)OCc2ccccc2)[C@]1(Cc1ccccc1)C(=O)OCc1ccccc1,41.6%,50.7%,61.1%,44.3%,34.6%,14.2%,-6.61% (active),43.3%,51.8%,
CCN(CC)CCOC(=O)N1c2ccccc2Sc2ccccc21,102%,75.9%,84.2%,97.8%,91.8%,68.8%,94.2%,91%,96.7%,101%
c1ccc(-c2oc3ccccc3c2-c2ccccc2)cc1,93.6%,99%,72.5%,99.3%,95.9%,90%,84.3%,80%,95.8%,
